Reference: ChEMBL document CHEMBL1961873, “Compounds: GSK PKIS; Assays: Nanosyn kinase panel” (2012)

Key:
[1] = target: T1, Inhibitor of nuclear factor kappa-B kinase subunit epsilon (Homo sapiens) (UniProt Q14164); details: at 1 µM;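 note: reported values are averaged percent inhibition figures against human IKKε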
T1 sequence (whole entry): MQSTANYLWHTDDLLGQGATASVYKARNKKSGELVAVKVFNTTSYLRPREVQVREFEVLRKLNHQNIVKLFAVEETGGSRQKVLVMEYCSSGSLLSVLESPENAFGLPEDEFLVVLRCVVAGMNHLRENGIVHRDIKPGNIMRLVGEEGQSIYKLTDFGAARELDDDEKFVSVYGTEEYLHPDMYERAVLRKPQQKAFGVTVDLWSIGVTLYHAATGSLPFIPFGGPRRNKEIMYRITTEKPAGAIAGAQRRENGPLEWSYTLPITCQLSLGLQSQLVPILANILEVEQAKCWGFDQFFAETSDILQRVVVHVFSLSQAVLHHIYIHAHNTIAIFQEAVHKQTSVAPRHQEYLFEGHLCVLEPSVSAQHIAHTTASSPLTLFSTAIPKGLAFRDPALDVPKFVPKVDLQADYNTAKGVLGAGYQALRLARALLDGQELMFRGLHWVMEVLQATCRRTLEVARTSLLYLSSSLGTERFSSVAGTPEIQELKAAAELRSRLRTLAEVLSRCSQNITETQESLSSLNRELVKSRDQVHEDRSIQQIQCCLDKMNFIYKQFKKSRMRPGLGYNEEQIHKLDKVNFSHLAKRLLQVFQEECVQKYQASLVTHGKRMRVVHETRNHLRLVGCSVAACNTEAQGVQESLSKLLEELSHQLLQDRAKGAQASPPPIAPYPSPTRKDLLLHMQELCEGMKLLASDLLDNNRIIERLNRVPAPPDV

[2] = target: T2, Serine/threonine-protein kinase Nek1 (Homo sapiens) (UniProt Q96PY6); details: at 0.1 µM
T2 sequence (whole entry): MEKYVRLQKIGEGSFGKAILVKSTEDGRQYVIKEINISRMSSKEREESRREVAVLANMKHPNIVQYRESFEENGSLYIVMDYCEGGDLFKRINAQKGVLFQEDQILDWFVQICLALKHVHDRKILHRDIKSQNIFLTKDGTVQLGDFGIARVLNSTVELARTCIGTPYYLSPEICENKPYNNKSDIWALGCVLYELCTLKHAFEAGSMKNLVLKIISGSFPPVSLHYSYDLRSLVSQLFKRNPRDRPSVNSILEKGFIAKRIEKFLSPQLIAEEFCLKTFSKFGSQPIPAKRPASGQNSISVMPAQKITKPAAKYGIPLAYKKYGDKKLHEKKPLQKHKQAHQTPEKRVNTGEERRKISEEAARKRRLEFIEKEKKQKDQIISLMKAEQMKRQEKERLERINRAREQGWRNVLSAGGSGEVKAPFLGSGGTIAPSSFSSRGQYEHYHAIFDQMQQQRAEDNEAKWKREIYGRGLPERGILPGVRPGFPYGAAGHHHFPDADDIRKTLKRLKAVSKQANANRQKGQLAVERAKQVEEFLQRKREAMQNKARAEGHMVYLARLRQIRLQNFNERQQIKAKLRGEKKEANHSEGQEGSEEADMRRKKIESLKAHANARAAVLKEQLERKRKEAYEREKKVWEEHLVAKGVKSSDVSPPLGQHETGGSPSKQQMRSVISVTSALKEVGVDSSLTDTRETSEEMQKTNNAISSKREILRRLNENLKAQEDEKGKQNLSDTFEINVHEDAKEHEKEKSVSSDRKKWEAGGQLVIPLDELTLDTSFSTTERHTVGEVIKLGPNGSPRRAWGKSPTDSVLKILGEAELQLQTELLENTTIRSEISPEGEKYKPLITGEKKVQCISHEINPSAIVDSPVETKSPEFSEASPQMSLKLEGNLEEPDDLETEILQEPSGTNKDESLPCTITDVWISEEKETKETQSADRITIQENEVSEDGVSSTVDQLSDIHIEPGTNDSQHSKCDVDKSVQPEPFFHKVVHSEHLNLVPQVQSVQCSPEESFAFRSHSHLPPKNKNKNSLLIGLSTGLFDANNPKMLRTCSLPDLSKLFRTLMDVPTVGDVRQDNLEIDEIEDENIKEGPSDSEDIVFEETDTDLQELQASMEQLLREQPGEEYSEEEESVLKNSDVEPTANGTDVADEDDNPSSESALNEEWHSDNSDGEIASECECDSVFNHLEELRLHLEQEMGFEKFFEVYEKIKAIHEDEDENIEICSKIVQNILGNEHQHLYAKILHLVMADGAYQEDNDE

[3] = target: T2, Serine/threonine-protein kinase Nek1 (Homo sapiens); details: at 1 µM
[4] = target: T3, Serine/threonine-protein kinase Nek2 (Homo sapiens) (UniProt P51955); details: at 0.1 µM
T3 sequence (whole entry): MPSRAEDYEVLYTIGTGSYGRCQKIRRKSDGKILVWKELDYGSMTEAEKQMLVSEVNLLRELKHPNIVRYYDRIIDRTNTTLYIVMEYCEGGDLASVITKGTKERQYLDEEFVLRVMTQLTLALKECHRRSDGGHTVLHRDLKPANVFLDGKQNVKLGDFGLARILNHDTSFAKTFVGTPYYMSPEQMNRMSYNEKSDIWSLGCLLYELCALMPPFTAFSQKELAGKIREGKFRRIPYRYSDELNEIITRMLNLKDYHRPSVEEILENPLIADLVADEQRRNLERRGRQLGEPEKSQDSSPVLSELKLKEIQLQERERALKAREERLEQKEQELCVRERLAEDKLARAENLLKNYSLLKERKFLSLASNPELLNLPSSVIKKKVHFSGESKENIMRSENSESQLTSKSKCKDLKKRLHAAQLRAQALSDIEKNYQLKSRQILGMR

[5] = target: T3, Serine/threonine-protein kinase Nek2 (Homo sapiens); details: at 1 µM
[6] = target: Serine/threonine-protein kinase Nek6 (Homo sapiens) (UniProt Q9HC98); details: at 0.1 µM
Sequence of Serine/threonine-protein kinase Nek6 (Homo sapiens) (Q9HC98 whole entry): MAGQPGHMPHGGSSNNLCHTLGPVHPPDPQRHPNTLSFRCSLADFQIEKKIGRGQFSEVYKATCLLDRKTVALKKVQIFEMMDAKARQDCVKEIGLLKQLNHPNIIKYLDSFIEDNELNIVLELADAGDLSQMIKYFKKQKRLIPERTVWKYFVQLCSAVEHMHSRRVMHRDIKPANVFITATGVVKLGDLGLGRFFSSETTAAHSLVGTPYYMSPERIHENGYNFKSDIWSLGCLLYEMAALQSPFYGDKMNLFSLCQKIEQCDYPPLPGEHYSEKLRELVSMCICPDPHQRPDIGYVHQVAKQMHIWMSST

[7] = target: Serine/threonine-protein kinase Nek6 (Homo sapiens) (UniProt Q9HC98); details: at 1 µM
[8] = target: Serine/threonine-protein kinase Nek7 (Homo sapiens) (UniProt Q8TDX7); details: at 0.1 µM
Sequence of Serine/threonine-protein kinase Nek7 (Homo sapiens) (Q8TDX7 whole entry, looked up): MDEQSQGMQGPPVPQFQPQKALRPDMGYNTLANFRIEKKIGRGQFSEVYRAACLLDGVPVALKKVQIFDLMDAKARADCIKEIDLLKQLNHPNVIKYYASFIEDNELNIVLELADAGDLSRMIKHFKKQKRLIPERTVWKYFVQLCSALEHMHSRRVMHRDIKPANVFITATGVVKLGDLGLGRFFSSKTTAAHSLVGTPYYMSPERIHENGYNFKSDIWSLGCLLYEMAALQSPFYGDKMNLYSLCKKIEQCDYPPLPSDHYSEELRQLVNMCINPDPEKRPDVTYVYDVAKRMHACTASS

[9] = target: Serine/threonine-protein kinase Nek7 (Homo sapiens) (UniProt Q8TDX7); details: at 1 µM
[10] = target: T4, Serine/threonine-protein kinase Nek9 (Homo sapiens) (UniProt Q8TD19); details: at 0.1 µM
T4 sequence (whole entry): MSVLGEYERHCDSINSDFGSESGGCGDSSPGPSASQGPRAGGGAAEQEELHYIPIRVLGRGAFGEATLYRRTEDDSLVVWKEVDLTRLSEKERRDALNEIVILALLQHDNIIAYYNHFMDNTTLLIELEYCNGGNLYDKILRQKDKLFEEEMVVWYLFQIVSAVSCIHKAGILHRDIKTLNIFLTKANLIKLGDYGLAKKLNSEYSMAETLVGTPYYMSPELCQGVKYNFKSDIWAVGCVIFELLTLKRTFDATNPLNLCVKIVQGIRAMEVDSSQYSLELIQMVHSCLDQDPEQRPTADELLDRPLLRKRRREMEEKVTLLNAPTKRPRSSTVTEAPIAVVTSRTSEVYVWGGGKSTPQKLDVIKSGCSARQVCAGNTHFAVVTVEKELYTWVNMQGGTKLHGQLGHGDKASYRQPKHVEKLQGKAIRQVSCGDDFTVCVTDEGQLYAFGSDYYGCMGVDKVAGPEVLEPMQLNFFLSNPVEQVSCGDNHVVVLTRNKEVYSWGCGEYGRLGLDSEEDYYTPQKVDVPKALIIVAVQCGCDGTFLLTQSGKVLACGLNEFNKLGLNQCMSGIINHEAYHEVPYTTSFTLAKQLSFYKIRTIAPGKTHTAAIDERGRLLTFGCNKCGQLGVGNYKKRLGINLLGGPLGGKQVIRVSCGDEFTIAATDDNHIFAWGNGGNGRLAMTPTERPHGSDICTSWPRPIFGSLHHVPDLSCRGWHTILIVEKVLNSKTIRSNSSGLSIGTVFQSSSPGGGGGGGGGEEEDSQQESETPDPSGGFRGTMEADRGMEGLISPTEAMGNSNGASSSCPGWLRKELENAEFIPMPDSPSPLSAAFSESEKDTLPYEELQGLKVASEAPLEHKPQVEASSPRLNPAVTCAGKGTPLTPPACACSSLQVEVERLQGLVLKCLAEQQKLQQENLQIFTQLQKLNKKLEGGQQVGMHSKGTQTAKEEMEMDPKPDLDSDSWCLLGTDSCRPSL

[11] = target: T4, Serine/threonine-protein kinase Nek9 (Homo sapiens); details: at 1 µM
[12] = target: Serine/threonine-protein kinase PLK1 (Homo sapiens) (UniProt P53350); details: at 0.1 µM
Sequence of Serine/threonine-protein kinase PLK1 (Homo sapiens) (P53350 whole entry): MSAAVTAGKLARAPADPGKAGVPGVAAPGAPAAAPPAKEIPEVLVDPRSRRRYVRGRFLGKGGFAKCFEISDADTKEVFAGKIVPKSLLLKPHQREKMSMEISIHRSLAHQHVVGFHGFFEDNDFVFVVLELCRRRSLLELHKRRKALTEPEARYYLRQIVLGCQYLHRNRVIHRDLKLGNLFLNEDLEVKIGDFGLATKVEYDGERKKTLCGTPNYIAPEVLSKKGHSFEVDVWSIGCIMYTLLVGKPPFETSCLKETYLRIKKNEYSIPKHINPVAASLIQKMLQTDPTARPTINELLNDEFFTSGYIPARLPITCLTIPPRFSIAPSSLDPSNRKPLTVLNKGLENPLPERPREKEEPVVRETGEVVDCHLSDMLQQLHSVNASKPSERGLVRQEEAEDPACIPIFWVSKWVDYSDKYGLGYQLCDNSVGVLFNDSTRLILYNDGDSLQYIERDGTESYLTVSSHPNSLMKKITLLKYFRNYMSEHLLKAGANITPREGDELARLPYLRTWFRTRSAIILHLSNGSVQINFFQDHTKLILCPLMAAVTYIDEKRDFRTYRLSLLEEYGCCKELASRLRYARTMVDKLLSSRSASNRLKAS

[13] = target: Serine/threonine-protein kinase PLK1 (Homo sapiens) (UniProt P53350); details: at 1 µM
[14] = target: T5, Dual specificity protein kinase TTK (Homo sapiens) (UniProt P33981); details: at 0.1 µM
T5 sequence (whole entry): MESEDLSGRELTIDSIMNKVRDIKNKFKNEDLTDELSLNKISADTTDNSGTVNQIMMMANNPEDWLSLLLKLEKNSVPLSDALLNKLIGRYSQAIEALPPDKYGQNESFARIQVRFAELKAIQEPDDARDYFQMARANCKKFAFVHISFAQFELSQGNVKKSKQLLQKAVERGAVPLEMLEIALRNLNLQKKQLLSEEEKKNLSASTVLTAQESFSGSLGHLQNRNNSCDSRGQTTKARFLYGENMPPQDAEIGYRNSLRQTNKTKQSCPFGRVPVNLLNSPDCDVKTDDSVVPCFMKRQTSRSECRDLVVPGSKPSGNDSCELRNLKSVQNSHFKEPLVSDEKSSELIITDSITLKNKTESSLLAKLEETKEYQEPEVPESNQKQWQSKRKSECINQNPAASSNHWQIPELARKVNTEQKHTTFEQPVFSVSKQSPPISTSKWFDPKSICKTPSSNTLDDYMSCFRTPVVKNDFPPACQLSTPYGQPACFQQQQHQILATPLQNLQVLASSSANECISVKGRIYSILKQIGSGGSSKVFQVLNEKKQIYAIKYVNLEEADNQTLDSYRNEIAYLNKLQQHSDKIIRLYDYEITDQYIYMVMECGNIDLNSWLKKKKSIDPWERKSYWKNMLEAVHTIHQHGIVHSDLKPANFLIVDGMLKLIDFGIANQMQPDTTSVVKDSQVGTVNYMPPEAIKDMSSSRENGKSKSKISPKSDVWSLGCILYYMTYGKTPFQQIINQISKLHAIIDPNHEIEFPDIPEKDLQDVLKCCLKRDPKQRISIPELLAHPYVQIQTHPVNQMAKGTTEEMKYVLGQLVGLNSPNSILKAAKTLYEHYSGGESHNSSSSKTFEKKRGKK

[15] = system: T6, Receptor-type tyrosine-protein kinase FLT3 (Homo sapiens), P36888 [D835Y]; details: at 1 µM
T6 sequence (whole entry): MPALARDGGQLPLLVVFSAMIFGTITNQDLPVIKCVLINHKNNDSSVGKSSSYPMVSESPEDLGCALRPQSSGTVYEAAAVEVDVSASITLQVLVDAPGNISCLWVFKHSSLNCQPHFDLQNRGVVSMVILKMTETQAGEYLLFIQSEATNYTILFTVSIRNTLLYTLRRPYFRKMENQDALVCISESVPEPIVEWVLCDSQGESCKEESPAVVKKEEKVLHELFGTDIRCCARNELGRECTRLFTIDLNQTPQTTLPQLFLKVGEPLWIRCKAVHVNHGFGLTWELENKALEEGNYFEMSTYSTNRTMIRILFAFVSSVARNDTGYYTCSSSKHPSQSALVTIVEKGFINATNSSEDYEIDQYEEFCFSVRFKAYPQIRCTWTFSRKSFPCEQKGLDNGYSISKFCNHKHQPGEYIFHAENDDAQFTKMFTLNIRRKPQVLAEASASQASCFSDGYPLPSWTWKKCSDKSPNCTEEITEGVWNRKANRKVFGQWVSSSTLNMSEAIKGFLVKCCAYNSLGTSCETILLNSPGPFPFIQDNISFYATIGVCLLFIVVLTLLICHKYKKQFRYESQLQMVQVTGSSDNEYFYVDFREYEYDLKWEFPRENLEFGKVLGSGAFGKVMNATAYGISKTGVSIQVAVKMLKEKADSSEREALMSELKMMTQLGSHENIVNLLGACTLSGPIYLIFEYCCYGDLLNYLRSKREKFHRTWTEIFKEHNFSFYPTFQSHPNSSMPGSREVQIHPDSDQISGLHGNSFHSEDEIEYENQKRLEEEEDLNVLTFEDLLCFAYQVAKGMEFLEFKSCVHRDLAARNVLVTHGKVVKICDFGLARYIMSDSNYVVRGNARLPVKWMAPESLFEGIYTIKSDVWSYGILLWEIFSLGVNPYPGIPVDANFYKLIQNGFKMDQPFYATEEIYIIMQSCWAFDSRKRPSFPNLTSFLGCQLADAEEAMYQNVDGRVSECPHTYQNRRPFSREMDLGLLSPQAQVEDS

[16] = target: Vascular endothelial growth factor receptor 3 (Homo sapiens) (UniProt P35916); details: at 0.1 µM
Sequence of Vascular endothelial growth factor receptor 3 (Homo sapiens) (P35916 whole entry): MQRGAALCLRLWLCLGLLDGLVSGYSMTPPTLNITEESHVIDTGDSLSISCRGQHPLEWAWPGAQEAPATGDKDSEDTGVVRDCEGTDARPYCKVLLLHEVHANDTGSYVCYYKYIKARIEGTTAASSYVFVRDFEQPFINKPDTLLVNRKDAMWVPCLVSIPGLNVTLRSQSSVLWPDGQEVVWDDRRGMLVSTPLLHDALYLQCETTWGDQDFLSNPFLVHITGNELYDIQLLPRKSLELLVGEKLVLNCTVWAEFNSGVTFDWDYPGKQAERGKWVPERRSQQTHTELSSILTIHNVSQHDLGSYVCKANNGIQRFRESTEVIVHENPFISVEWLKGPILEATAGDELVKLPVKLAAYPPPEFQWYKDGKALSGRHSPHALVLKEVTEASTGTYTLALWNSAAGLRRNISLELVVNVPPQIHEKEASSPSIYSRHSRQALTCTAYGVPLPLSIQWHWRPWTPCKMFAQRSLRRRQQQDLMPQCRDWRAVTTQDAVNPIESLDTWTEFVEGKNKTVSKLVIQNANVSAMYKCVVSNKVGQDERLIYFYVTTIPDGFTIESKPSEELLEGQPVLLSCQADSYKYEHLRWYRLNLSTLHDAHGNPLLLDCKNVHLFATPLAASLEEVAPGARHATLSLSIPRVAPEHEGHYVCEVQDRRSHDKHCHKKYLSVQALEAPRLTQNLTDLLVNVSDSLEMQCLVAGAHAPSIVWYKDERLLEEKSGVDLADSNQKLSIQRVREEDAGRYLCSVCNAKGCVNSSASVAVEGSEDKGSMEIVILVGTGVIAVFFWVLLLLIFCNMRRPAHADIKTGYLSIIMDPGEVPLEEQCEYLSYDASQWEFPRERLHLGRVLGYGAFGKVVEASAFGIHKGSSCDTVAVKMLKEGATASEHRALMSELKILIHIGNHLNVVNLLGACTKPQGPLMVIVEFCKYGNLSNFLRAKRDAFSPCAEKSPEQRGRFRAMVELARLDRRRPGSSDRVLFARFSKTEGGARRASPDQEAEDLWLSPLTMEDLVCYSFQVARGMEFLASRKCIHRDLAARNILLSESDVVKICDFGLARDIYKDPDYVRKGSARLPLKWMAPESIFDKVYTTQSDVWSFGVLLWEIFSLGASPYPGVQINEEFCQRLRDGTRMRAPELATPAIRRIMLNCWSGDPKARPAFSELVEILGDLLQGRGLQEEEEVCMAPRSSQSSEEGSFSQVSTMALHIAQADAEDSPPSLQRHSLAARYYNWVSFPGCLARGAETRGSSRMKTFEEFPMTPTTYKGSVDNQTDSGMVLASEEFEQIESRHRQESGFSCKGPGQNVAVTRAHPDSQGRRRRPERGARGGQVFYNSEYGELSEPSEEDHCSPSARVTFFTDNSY

[17] = target: Vascular endothelial growth factor receptor 3 (Homo sapiens) (UniProt P35916); details: at 1 µM
[18] = target: Macrophage colony-stimulating factor 1 receptor (Homo sapiens) (UniProt P07333); details: at 0.1 µM
Sequence of Macrophage colony-stimulating factor 1 receptor (Homo sapiens) (P07333 whole entry): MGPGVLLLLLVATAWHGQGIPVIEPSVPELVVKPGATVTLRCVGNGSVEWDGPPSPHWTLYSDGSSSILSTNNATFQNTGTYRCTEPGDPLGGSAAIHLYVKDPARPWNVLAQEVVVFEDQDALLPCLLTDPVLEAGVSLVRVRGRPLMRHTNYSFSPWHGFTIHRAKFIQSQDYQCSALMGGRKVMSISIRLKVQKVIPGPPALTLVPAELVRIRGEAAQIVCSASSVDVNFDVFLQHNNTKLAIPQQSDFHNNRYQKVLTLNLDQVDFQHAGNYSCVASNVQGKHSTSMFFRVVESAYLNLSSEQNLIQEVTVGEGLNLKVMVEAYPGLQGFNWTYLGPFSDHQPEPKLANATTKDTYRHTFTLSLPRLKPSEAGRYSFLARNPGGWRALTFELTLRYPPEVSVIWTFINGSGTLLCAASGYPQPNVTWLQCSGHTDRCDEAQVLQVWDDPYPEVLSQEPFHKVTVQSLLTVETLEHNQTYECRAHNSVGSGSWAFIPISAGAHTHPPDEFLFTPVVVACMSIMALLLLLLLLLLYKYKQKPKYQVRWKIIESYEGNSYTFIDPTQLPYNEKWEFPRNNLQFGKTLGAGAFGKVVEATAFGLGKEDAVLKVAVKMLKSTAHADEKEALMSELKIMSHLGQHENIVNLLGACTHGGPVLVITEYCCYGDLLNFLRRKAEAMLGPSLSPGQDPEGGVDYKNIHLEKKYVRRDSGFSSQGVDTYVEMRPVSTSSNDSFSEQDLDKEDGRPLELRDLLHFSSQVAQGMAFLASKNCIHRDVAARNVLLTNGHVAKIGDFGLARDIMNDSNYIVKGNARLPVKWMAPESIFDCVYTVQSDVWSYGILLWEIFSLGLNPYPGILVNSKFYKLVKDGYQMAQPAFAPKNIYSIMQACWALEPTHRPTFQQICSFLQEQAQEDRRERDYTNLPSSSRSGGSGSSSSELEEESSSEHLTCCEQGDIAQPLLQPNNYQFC

[19] = target: Macrophage colony-stimulating factor 1 receptor (Homo sapiens) (UniProt P07333); details: at 1 µM
[20] = target: Tyrosine-protein kinase Fyn (Homo sapiens) (UniProt P06241); details: at 0.1 µM
Sequence of Tyrosine-protein kinase Fyn (Homo sapiens) (P06241 2-537 limits assumed): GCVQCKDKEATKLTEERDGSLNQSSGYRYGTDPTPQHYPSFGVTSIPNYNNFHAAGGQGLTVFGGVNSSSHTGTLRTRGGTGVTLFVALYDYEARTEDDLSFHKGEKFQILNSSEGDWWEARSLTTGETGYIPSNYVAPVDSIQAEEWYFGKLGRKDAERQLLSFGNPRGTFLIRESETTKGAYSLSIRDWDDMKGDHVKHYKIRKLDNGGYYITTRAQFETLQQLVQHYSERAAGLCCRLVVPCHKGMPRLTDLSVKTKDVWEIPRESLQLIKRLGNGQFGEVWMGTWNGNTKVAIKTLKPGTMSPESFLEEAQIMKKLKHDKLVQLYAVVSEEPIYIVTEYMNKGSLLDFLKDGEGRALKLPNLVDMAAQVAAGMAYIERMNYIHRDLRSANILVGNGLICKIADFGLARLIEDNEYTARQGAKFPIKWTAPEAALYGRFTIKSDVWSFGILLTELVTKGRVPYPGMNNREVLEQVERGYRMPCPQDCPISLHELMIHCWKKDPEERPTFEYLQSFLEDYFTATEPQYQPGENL

Compound	inhibition [1]	inhibition [2]	inhibition [3]	inhibition [4]	inhibition [5]	inhibition [6]	inhibition [7]	inhibition [8]	inhibition [9]	inhibition [10]	inhibition [11]	inhibition [12]	inhibition [13]	inhibition [14]	inhibition [15]	inhibition [16]	inhibition [17]	inhibition [18]	inhibition [19]	inhibition [20]
CCCN1CCC(c2ccc(Nc3nc(Nc4cc(F)ccc4C(N)=O)c4cc[nH]c4n3)c(OC)c2)CC1	5.85%	4.68%	21.6%	4.85%	17.6%	4.35%	8.4%	7.49%	8.87%	8.38%	32.5%	12.5%	49.8%	81.5%	56%	-1.93%	2.22%	34.3%	81.5%	3.91%
O=C(O[C@H]1CN[C@H](C#Cc2cc3ncnc(Nc4ccc(Cc5ccccc5)cc4)c3s2)C1)N1CCOCC1	3.15%	1.41%	1.96%	2.89%	4.01%	1.71%	1.61%	2.18%	2.21%	4.6%	7.49%	1.59%	1.47%	3.54%	-0.77%	-2.62%	4.62%	-3.48%	3.66%	-0.06%
